PubChem BioAssay
Active and inactive are the calls of the source.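 Rule for the calls, unless noted: active = inhibition of the reporter signal at or above 50%; inactive = inhibition below 50%.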

Assays:
[1] = inhibitors of TNFa-induced NFkB p65 translocation, primary screen, imaging, HUVEC, MLSMR starter and 10KST1 sets (AID 438;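 active = inhibition above 20% together with a positive visual image hit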;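 note: compound added about 3h40 before a 20 min TNFalpha stimulation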;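 for inhibition: signal is the nuclear over cytoplasmic p65 intensity ratio per well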); conditions: HUVEC TNFa-induced p65 nuclear translocation; cell count: measured here: nuclei count (cytotoxicity indicator), at 2.08 µM; inhibition: at 2 µM, stronger effect = higher value, 0% TNFa-plus-vehicle, 100% no-TNFa wells
[2] = reduction of polyQ htt aggregates in cells – imaging, exon1htt(103Q)mCFP cells, high-content imaging, primary screen (AID 483;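 active = visual image review flags a hit and inhibition of aggregation exceeds 20%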;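 note: compound exposure lasted 3 days before fixation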;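 for nuclei count: percent of the per-plate median nuclei count of sample wells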); conditions: exon1htt(103Q)mCFP cell line, aggregate imaging, at 2 µM; inhibition of aggregation: stronger effect = higher value; nuclei count: measured here: cell count, toxicity
[3] = endothelial E-selectin expression blockers – imaging, HUVEC, immunofluorescence, MLSMR starter and 10KST1 sets, primary screen (AID 487;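 active = visually confirmed hit in the image check and inhibition above 20%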;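 for inhibition: signal is fraction of cell area covered by stained E-selectin grains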;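 for nuclei count: 100% = median nuclei count of all wells on the same plate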); conditions: HUVEC TNFalpha-induced E-selectin immunofluorescence imaging, at 2 µM; inhibition: stronger effect = higher value; nuclei count: measured here: cell number, toxicity
[4] = target: Voltage-gated potassium channel subunit beta-2 (Rattus norvegicus) (UniProt P62483); experiment: inhibitors of rat Kvbeta2 reductase activity – biochemical, NADPH fluorescence, primary screen (AID 622;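 active = fluorescence slope higher than the sample average by over 3 SD, cut at about -0.22 in these data, passing the limit was not always enough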;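 note: slope of raw intensity against log time taken from 70 to 1610 s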); conditions: recombinant KvBeta, 4-cyanobenzaldehyde reduction, at 10 µM, stronger effect = higher value
Voltage-gated potassium channel subunit beta-2 (Rattus norvegicus), sequence (P62483 whole entry, looked up): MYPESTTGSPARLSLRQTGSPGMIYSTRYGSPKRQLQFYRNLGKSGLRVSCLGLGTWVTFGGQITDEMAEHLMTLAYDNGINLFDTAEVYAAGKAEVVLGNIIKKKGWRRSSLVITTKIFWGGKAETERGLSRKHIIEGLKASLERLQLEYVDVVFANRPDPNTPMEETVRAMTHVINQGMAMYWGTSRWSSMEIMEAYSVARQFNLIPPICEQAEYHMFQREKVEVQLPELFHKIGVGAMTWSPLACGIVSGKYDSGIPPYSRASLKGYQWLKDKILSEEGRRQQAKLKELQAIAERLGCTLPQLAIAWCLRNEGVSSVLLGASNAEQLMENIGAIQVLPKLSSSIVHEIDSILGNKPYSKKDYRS

[5] = target: Voltage-gated potassium channel subunit beta-2 (Rattus norvegicus) (UniProt P62483); experiment: enhancers of rat Kvbeta2 NADPH turnover – biochemical, NADPH fluorescence, primary screen (AID 623;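 active = NADPH fluorescence slope more negative than the mean of all samples by about 3 SD, 99.7% confidence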;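 note: fluorescence intensity change per second fitted from 20 to 320 s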); conditions: Recombinant KvBeta, NADPH fluorescence decrease slope, 10 min; at 10 µM; stronger effect = lower value
[6] = target: Alpha-2C adrenergic receptor (Homo sapiens) (UniProt P18825); experiment: compounds altering alpha2C-coupled GIRK flux – cell-based, HEK293 alpha2C/GIRK1/2, thallium flux, primary screen (AID 624;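 active = fluorescence slope after compound addition differing from the mean of all screened samples at 99.7% confidence, in either direction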;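 note: slope of fluorescence ratio to pre-addition baseline per second over 15 to 24 s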); conditions: thallium flux BTC fluorescence, at 10 µM, actives lie on both sides
Alpha-2C adrenergic receptor (Homo sapiens), sequence (P18825 whole entry, looked up): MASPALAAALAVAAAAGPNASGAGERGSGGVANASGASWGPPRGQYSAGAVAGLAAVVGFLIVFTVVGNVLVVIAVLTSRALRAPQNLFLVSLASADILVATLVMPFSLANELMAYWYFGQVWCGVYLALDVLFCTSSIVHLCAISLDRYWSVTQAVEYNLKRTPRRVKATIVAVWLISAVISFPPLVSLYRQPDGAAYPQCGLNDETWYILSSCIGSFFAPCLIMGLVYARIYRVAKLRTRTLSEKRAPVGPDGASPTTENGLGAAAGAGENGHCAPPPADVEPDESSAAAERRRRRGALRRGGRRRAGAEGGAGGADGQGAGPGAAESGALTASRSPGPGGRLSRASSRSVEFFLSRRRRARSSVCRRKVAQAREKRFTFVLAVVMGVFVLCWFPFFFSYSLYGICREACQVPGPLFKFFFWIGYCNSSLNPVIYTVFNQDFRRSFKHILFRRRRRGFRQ

[7] = blockers of RIG-like receptor reporter activation – cell-based, Sendai virus stimulus, luciferase, 10K MLSCN set, TLR/RLR signaling modifier project, primary screen (AID 602276;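 active = inhibition at or above 50% at 10 µM; inactive = inhibition below 50%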;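 note: firefly luciferase from ISG56 promoter only with Renilla not read in this screen; 0% = Sendai virus plus DMSO and 100% = medium plus DMSO without virus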); conditions: HEK293 RL24 IRF3 luciferase reporter, at 10 µM, stronger effect = higher value
[8] = TLR3 IRF3 reporter activation blockers – cell-based, poly I:C stimulus, luciferase, 10K MLSCN set, primary screen (AID 602277); conditions: HEK293-TLR3 RL24 IRF3 luciferase reporter, at 10 µM, stronger effect = higher value

Row | Compound | cell count [1] | inhibition [1] | inhibition of aggregation [2] | nuclei count [2] [%] | inhibition [3] | nuclei count [3] [%] | fluorescence slope [4] | NADPH fluorescence slope [5] | slope [6] | inhibition [7] | inhibition [8]
1 | CCN(c1ccc2c(c1)OCO2)S(=O)(=O)c1cc(Br)cc2c1N(C(=O)C1CC1)CC2 | 341 | -14.4% (inactive) | 1.3% (inactive) | 99.8 | -9% (inactive) | 147 | -0.525 (inactive) | -0.000116 (inactive) | 0.00411 (inactive) | 11.9% (inactive) | 21.6% (inactive)
2 | COc1ccc(N(CC(=O)O)S(=O)(=O)c2ccc(OC)c(OC)c2)cc1 | 501 | -2.1% (inactive) | -12.1% (inactive) | 99 | -11.5% (inactive) | 111 | -0.475 (inactive) | 6.8e-05 (inactive) | 0.00634 (inactive) | 15.4% (inactive) | 22.3% (inactive)
3 | CSc1nc2c(c(=O)n1C)SC(C)C2 (centres undefined) | 612 | 8.7% (inactive) | -10.1% (inactive) | 111 | -32.9% (inactive) | 115 | -0.567 (inactive) | -4.8e-05 (inactive) | 0.00545 (inactive) | 4.05% (inactive) | 31.4% (inactive)
4 | CCOC(=O)C1C2C=CC3(CN(c4cccc(Cl)c4)C(=O)C13)O2 (centres undefined) | 656 | -0.3% (inactive) | 8.1% (inactive) | 105 | -11.3% (inactive) | 110 | -0.398 (inactive) | 9e-06 (inactive) | 0.0053 (inactive) | 13.2% (inactive) | 44.5% (inactive)
5 | Cc1ccccc1-n1c(Cn2c(=O)sc3ccccc32)nnc1SCC(=O)N1CCCC1 | 652 | 8.7% (inactive) | 13.1% (inactive) | 112 | -36.1% (inactive) | 120 | -0.547 (inactive) | -3.9e-05 (inactive) | 0.00766 (inactive) | 12.7% (inactive) | 10.7% (inactive)
6 | CCOC(=O)c1[nH]nc(N)c1NC(=O)c1ccc(Cl)cc1Cl | 554 | -4.9% (inactive) | 3.8% (inactive) | 99.2 | -238% (inactive) | 134 | -0.456 (inactive) | 8.2e-05 (inactive) | 0.00589 (inactive) | -16.4% (inactive) | -22.5% (inactive)
7 | COc1cccc(NC(=O)N2CCCC2C(=O)NC(C)C)c1 (centres undefined) | 436 | 1.5% (inactive) | -4.5% (inactive) | 121 | -49.5% (inactive) | 114 | -0.601 (inactive) | -2.2e-05 (inactive) | 0.00309 (inactive) | 10.9% (inactive) | 13.7% (inactive)
8 | C=CCOC(=O)C1=C(C)OC(N)=C(C#N)C1c1ccc2c(c1)OCO2 (centres undefined) | 229 | 13.4% (inactive) | -3% (inactive) | 90.4 | 9.6% (inactive) | 136 | -0.602 (inactive) | -3.1e-05 (inactive) | 0.00567 (inactive) | -2.6% (inactive) | 7.38% (inactive)
9 | COc1cccc(-c2cc(C(=O)N3CCCCCC3)no2)c1 | 519 | -11.6% (inactive) | -8.6% (inactive) | 82.4 | -44.3% (inactive) | 116 | -0.522 (inactive) | -3.5e-05 (inactive) | 0.00692 (inactive) | -24.6% (inactive) | -141% (inactive)
10 | CC1(C)Oc2ccc3ccc(=O)oc3c2C(N2CCCCC2)C1O (centres undefined) | 329 | -4.5% (inactive) | 15% (inactive) | 94.7 | -30.2% (inactive) | 104 | -0.34 (inactive) | 1.2e-05 (inactive) | 0.00144 (inactive) | 18.2% (inactive) | 33.6% (inactive)
11 | CCCCS(=O)(=O)NC1=NCN(C2CCN(Cc3ccccc3)CC2)CN1 | 378 | -2.1% (inactive) | 17.7% (inactive) | 97.1 | -23.1% (inactive) | 113 | -0.572 (inactive) | -9.6e-05 (inactive) | 0.00667 (inactive) | 4.05% (inactive) | 18.7% (inactive)
12 | Cc1nn(CC(O)Cn2c3c(c4ccccc42)CCN(C)C3=O)c(C)c1Br (centres undefined) | 363 | -4.7% (inactive) | 10.5% (inactive) | 101 | 45.5% (inactive) | 75.2 | -0.427 (inactive) | -3e-05 (inactive) | 0.00532 (inactive) | 21.6% (inactive) | 21.9% (inactive)
13 | O=C(CSc1ncccn1)NCc1ccccc1 | 362 | 2.5% (inactive) | 12.3% (inactive) | 103 | 36.4% (inactive) | 120 | -0.531 (inactive) | 3.2e-05 (inactive) | 0.00529 (inactive) | -29.7% (inactive) | -47.8% (inactive)
14 | O=C(c1cnccn1)N(c1ccccc1)C1(C(=O)NC2CCCC2)CCCCC1 | 630 | -15.7% (inactive) | 4.8% (inactive) | 96.4 | -31.9% (inactive) | 116 | -0.518 (inactive) | -5.8e-05 (inactive) | 0.00495 (inactive) | 6.65% (inactive) | 16.5% (inactive)
15 | NC(=O)c1ccccc1NC(=O)CCCN1C(=O)CCC1=O | 567 | -1.8% (inactive) | -7.8% (inactive) | 104 | -30.7% (inactive) | 92.1 | -0.601 (inactive) | -1.2e-05 (inactive) | 0.00648 (inactive) | 2.16% (inactive) | 13.3% (inactive)
16 | NC(=O)c1ccccc1NC(=O)CN1CCOCC1 | 658 | -24.7% (inactive) | -45.9% (inactive) | 124 | -46.9% (inactive) | 105 | -0.492 (inactive) | -3.8e-05 (inactive) | 0.00501 (inactive) | 21.2% (inactive) | 20.7% (inactive)
17 | CN(C)S(=O)(=O)Nc1ccc(Br)cc1F | 688 | -11.1% (inactive) | 9.4% (inactive) | 103 | -24.9% (inactive) | 100 | -0.439 (inactive) | -8.8e-06 (inactive) | 0.00541 (inactive) | 8.09% (inactive) | 15.9% (inactive)
18 | COc1ccc(CCNc2oc(COc3ccc(F)cc3)nc2C#N)cc1 | 407 | -9.8% (inactive) | 8.7% (inactive) | 88.8 | 17% (inactive) | 74.8 | -0.608 (inactive) | -3.3e-06 (inactive) | 0.00681 (inactive) | 15.6% (inactive) | 23.5% (inactive)
19 | O=C(CSc1nnc(CNC(=O)c2cccs2)o1)Nc1cccc(C(F)(F)F)c1 | 262 | 3.8% (inactive) | -12.8% (inactive) | 78.7 | -14.2% (inactive) | 111 | -0.379 (inactive) | -5.5e-05 (inactive) | 0.00592 (inactive) | 6.93% (inactive) | 19.8% (inactive)
